Assay results reported in PubChem BioAssay (Tox21).
A number with no mark means an inactive call. Entries that show only a call come without a potency. Active and inactive are the calls of the source. Calls come from the whole dose curve; as a rule, active = well fitted curve in the direction sought with a large enough effect in the repeat runs; inconclusive = weak or mixed curves; inactive = flat fitted curve, though single readings scatter.

Assay: qHTS assay to test for compound auto fluorescence at 590 nm (red) in HEK293 cell free culture (AID 720683)
Conditions: cell-free medium autofluorescence, Ex540/Em590 red; series mostly up to 91.3 µM
Text: U.S. Tox21 Program National Center for Advancing Translational Sciences [NCATS] NIH Chemical Genomics Center [NCGC] U.S. Environmental Protection Agency [EPA] National Institutes of Environmental Health Sciences [NIEHS] National Toxicology Program [NTP] U.S. Food and Drug Administration [FDA] Tox21 Assay Overview: Compound auto fluorescence often interferes with screening of the compound library against various biological targets and signaling pathways. Some of these compounds may have fluorophoric properties. Such properties may interfere with the assay outputs resulting in false positives and/or negatives. To decrease such complications and ensure the compound activities are relevant in terms of biological response, the Tox21 10K compound library was screened for auto fluorescence. From the fluorophores used as reporter signals in our screening assays, the auto fluorescence equivalencies of compounds against three fluorophores have been evaluated: Triamterene, Fluorescein and Rose Bengal sodium for blue, green and red fluorescence, respectively. The fluorescence intensities were measured using Excitation/Emission wavelengths at 405/460nm, 485/535nm and 540/590nm for blue, green and red labels, respectively. This assay includes the red fluorescence data.
Tox21 Assay Protocol Summary: 5 uL of culture medium (DMEM containing 10% FBS) per well was dispensed into black wall/clear bottom 1536-well plates using a Multidrop Combi Dispenser (ThermoFisher Scientific, Waltham, MA). After 23 nL compound or DMSO vehicle was transferred into assay plate by a pintool work station (Kalypsys, San Diego, CA), fluorescence intensities in the assay plates were measured by an Envision (PerkinElmer, Shelton, CT) plate reader using three labels for measuring blue, green and red fluorescence at […] 460, 535 and 590nm respectively.

Compound | Potency | fluorescence, % of fluorescent control
O=[N+]([O-])c1ccc(NCCO)c(OCCO)c1 | inactive | 
CCO[C@H](Cc1ccc(OCCc2ccc(OS(C)(=O)=O)cc2)cc1)C(=O)O | inactive | 
COc1ccc(-c2nc3ccc(C4=NNC(=O)CC4C)cc3[nH]2)cc1 (stereo not given) | inactive | 
CC[N+](C)(CC)CCOC(=O)C(O)(c1ccccc1)C1CCCCC1 (stereo not given) | inactive | 
COc1ccc(C(=O)c2ccc(OC)cc2O)c(O)c1 | inactive | 
CCCNCC(O)COc1ccccc1C(=O)CCc1ccccc1 (stereo not given) | inactive | 
CCOC(=O)c1cccnc1 | inactive | 
CCCCCCCCCCCCN1CCCCCC1=O | inactive | 
c1ccc(-c2ccccn2)nc1 | inactive | 
CCOC(=O)NCCOc1ccc(Oc2ccccc2)cc1 | inactive | 
CC(C)O.CC(C)O.CCOC(=O)/C=C(\C)O.CCOC(=O)/C=C(\C)O.[Ti] | inactive | 
C#CCN(C)CCCOc1ccc(Cl)cc1Cl | inactive | 
O=C1CCCCCCCCCCCC(=O)OCCO1 | inactive | 
O=C1C(O)=C(O)C(=O)C(O)=C1O | inactive | 
O=C(O)c1ccco1 | inactive | 
O=C(O)c1ccc(S(=O)(=O)O)cc1C(=O)O | inactive | 
CCCCC/C=C\C/C=C\CCCCCCCC(=O)NC(C)c1ccccc1 (stereo not given) | inactive | 
CC(CC=O)c1ccccc1 (stereo not given) | inactive | 
Nc1cccc(S(=O)(=O)c2cccc(N)c2)c1 | inactive | 
CCOC(=O)C(F)(F)F | inactive | 

Compound | Potency | fluorescence, % of fluorescent control
CCC(C)(C)CC | inactive | 
CC1=CC[C@H](C(C)C)C=C1 | inactive | 
C[C@@H]1C[C@H]2O[C@@]3(O[C@@H]2C(C)(C)O)[C@H](O)[C@@]2(C)[C@@H]4CC[C@H]5C(C)(C)[C@@H](O[C@@H]6OC[C@@H](O)[C@H](O)[C@H]6O)CC[C@@]56C[C@@]46CC[C@]2(C)[C@@H]13 | inactive | 
C[C@H]1C[C@H]2[C@@H]3CCC4=CC(=O)C=C[C@]4(C)[C@@]3(Cl)[C@@H](O)C[C@]2(C)[C@@]1(O)C(=O)CO | inactive | 
CCCCCCCCCCCCCCOS(=O)(=O)O | inactive | 
CCN(CC)CCNC(=O)c1cc(Br)c(N)cc1OC | inactive | 
CCCCNc1ccc(C(=O)OCCOCCOCCOCCOCCOCCOCCOCCOCCOC)cc1 |  | -0.482% [at 18.6 µM]
Cc1nn(C)c(Oc2ccccc2)c1/C=N/OCc1ccc(C(=O)OC(C)(C)C)cc1 | inactive | 
CNCCCN1c2ccccc2CCc2ccccc21 |  | 0.0052% [at 18.6 µM]
COc1ccnc(CS(=O)c2nc3ccc(OC(F)F)cc3[nH]2)c1OC (stereo not given) | inactive | 
COc1ccc(S(=O)(=O)N2C(=O)[C@@](c3ccccc3OC)(N3C[C@H](O)C[C@H]3C(=O)N(C)C)c3cc(Cl)ccc32)c(OC)c1 | inactive | 
O=C(CS)Nc1ccccc1 | inactive | 
COc1ccc(C(=O)Nc2nc3ccccc3c(NCc3ccccc3)c2C#N)cc1 | inactive | 
CCCCCCCCCCCCCCCCOS(=O)(=O)O | inactive | 
C[C@@H](c1ncncc1F)C(O)(Cn1cncn1)c1ccc(F)cc1F (stereo not given in full) | inactive | 
Clc1ccc2c(c1)CCc1cccnc1C2=C1CCNCC1 | inactive | 
C/C=C/C=C/CO | inactive | 
CCCCc1nc2cccnc2n1Cc1ccc(-c2ccccc2-c2nnn[nH]2)cc1 | inactive | 
COc1cccc(N(C)C(=S)Oc2ccc3c(c2)CCCC3)n1 | inactive | 
CCCCC1=NC2(CCCC2)C(=O)N1Cc1ccc(-c2ccccc2-c2nn[nH]n2)cc1 | inactive | 
